Screening results from PubChem.
Hits are enriched below; roughly 1.5% of the tested compounds scored in any of these assays.
dFosB activator: mouse delta FosB homodimer activation | 0.99% of 340,000 active | AID 493131 | purified delta FosB, TAMRA-CDK5 oligo fluorescence polarization; percent of positive-control signal above neutral wells | P13346 | activation, % at 25 µM;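 active = mean activation above about 17%, with every replicate also reaching it, limit read from the data, passing the limit was not always enough; inconclusive = only one of the two conditions met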
RAD54 branch: inhibitors of human RAD54 branch migration | inhibition, % at 10.4 µM | RAD54 Holliday junction branch migration, FAM/BHQ fluorescence | AID 602329 | 0.14% of 360,000 active | Q92698;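 active = mean normalized replicate activity at least 40 and at least half of replicates scoring 40 or more; inconclusive = only one of the two criteria met; inactive = mean below 40 and under half of replicates reaching 40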;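 note: 0% = median of neutral control wells and 100% = median of positive control wells; inhibitors cause a drop in the FAM fluorescence signal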
Glyco luc inh: N-linked glycosylation inhibition | AID 588692 | 0.23% of 360,000 active | reporter increase, % at 12.5 µM | D54 ERlucT glycosylation luciferase reporter, 24 h; percent of 100 nM tunicamycin response;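 active = mean luciferase reporter signal, scaled so untreated is 0 and the glycosylation-blocking control 100, at or above a set limit in every replicate; inconclusive = mean reaches the limit but not every replicate does; inactive = mean below the limit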;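 note: luciferase carries N-glycosylation sites so blocking glycosylation raises the light; 0% = median of neutral control wells and 100% = median of 100 nM tunicamycin wells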
PvdQ acylase: P. aeruginosa PvdQ acylase inhibition. purified PvdQ acylase, fluorescence plate reader. inhibition, % at 10 µM. 0.063% of 340,000 active. AID 488965; in the data active = inhibition above about 30%, passing the limit was not always enough; inconclusive = no clear call, values can overlap the other calls;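 note: 0% = vehicle neutral wells and 100% = reference inhibitor wells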
F508del corr: CFTR F508del correction in bronchial cells; 0.36% of 350,000 active; AID 720511; activity (quench increase), % at 7.58 µM; CFBE cells, YFP halide quenching; stimulated with forskolin plus potentiator P3; % fluorescence drop versus neutral controls;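 active = mean added fluorescence quench of at least 8% versus neutral control, with both replicates also reaching 8%; inconclusive = only one of the mean or replicate conditions met; inactive = mean below 8% and not both replicates reaching 8%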;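 note: cells transiently co-express mutant CFTR-F508del with the halide-sensitive YFP; corrector assay measuring rescue of mutant channel to the surface after 24 h compound exposure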
RAD52 inh: blocks human RAD52 DNA annealing | AID 651710 | 0.46% of 360,000 active | inhibition, % at 18.7 µM | P43351 | recombinant RAD52 DNA annealing, FRET fluorescence;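 active = every replicate showing at least 50% inhibition; inconclusive = mean inhibition at least 50% but not in every replicate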
Target sequence (P43351 whole entry, looked up): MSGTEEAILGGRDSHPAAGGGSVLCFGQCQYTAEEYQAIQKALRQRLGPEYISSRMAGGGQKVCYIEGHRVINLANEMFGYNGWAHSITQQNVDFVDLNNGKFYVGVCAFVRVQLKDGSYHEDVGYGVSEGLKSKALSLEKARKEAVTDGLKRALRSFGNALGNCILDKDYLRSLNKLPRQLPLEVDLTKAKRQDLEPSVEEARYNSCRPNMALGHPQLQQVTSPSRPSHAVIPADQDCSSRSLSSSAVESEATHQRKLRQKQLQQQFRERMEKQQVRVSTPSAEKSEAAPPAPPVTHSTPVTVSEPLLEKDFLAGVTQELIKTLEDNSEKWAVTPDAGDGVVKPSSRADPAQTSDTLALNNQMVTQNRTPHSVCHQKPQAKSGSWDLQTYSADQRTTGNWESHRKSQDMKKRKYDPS
Rad54 DNA ctr: binds DNA, flagging false Rad54 inhibitor hits; shares compounds with RAD54 branch; AC50, µM (titrated, usually from 35 µM), for the others: at the highest dose activity change, negative = DNA binding; 8% of 460 active; Acridine orange-DNA displacement, fluorescence polarization, 20 min; AID 651673;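 active = signal drop giving an AC50 within twice the top valid tested concentration of each sample, actives reach about 35 µM in these data; inactive = activity opposite to expected, plus the rest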;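 note: polarization loss reports compound binding to salmon sperm DNA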
RAD52 DNA ctr: binds DNA, flagging false RAD52 inhibitor hits | shares compounds with RAD52 inh | Salmon sperm DNA/acridine orange FP displacement, DNA binding | AC50, µM | 8% of 1,000 active | AID 652128;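 active = fitted half-maximal concentration for signal loss at or below twice the highest dose tested, in every separate run, actives reach about 64 µM in these data; inconclusive = runs disagree, or flat partial signal loss, or poor fit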
* = called active by the depositor; ! = not confirmed by another sample.

For CCCCn1c(N)c(N(CC(C)C)C(=O)c2cccc(S(=O)(=O)N3CCCCC3)c2)c(=O)[nH]c1=O the results were dFosB activator 6, RAD54 branch -3, Glyco luc inh 1, PvdQ acylase 8, F508del corr 0 and RAD52 inh -17.
`CN(C[C@@H]1N[C@H](CO)[C@@H]1c1ccc(-c2cccc(F)c2)cc1)C(=O)C1CCC1` gave RAD54 branch 0, F508del corr -2 and RAD52 inh -19.
Screening COCC(=O)Nc1ccc2c(c1)OC[C@H](C)N(Cc1ccccc1OC)C[C@H](C)[C@H](OC)CN(C)C2=O returned RAD54 branch 2, F508del corr 1 and RAD52 inh 11.
Screening O=C(C[C@@H]1C=C[C@H](NC(=O)C2CC2)[C@H](CO)O1)NCCCN1CCOCC1 returned RAD54 branch -8, F508del corr 0 and RAD52 inh -3.
For COc1ccc(NC(=O)N2CCCCN3[C@H](C2)[C@@H](c2ccc(-c4ccccc4F)cc2)[C@@H]3CO)cc1 the results were RAD54 branch 8, F508del corr -6 and RAD52 inh 36.
Cc1ccc(-c2nc(NCCN3CCOCC3)c3ccccc3n2)cc1 was read as dFosB activator -19, RAD54 branch inconclusive, Glyco luc inh 5, PvdQ acylase -14 and Rad54 DNA ctr -7%.
`COc1ccc(Nc2nc(NCC3CCCO3)c3ccccc3n2)c(OC)c1` (stereo unspecified) gave dFosB activator inconclusive, RAD54 branch inconclusive, Glyco luc inh 1, PvdQ acylase -13, F508del corr -1, RAD52 inh 54*, Rad54 DNA ctr 5% and RAD52 DNA ctr inactive.
`CN1C(=O)c2cc(NC(=O)NCc3ccccc3)ccc2OC[C@H]2O[C@H](CC(=O)O)CC[C@H]21` gave RAD54 branch -6, F508del corr 1 and RAD52 inh 6.
`CN(C)CCCn1c2c3ccccc3ccc2c2oc(=O)c3ccccc3c21` gave dFosB activator 73*, Glyco luc inh 1, PvdQ acylase -17, F508del corr 7, RAD52 inh 64* and RAD52 DNA ctr inactive.
CN(C)CCCN(C(=O)c1ccc([N+](=O)[O-])o1)c1nc2cc3c(cc2s1)OCO3 was read as dFosB activator 15, RAD54 branch inconclusive, Glyco luc inh 2, PvdQ acylase 5, F508del corr -4, RAD52 inh 75*, Rad54 DNA ctr -5% and RAD52 DNA ctr inconclusive.
`COc1cc(C)c2sc3ccccc3c(=O)c2c1NCCN(C)C` gave RAD54 branch 93*, Glyco luc inh 21, F508del corr -4, RAD52 inh 94*, Rad54 DNA ctr 9.3µM* and RAD52 DNA ctr 18µM*.
Screening C[C@@H]1CN([C@@H](C)CO)C(=O)c2cc(NC(=O)Cc3ccccc3)ccc2O[C@@H](C)CCCCO[C@H]1CN(C)S(=O)(=O)c1cccs1 returned RAD54 branch -2 and F508del corr -2.
For CCN(CC)CC(O)c1ccc2ccc3ccc(O)cc3c2c1 (stereo unspecified) the results were dFosB activator 4, RAD54 branch 68*, Glyco luc inh 2, PvdQ acylase -6, F508del corr 3, RAD52 inh 72*, Rad54 DNA ctr -7% and RAD52 DNA ctr inactive.
`Cc1ccccc1Cn1c2ccccc2c2cnn(CC(=O)NCCCN3CCN(C)CC3)c(=O)c21` gave dFosB activator -9, RAD54 branch 21, Glyco luc inh 1, PvdQ acylase 4, F508del corr -1, RAD52 inh 71* and RAD52 DNA ctr inactive.
COc1ccccc1CNc1nc(NCc2ccc(NC(C)=O)cc2)c2sccc2n1 was read as RAD54 branch 4, Glyco luc inh -1, F508del corr -1, RAD52 inh 51* and RAD52 DNA ctr inactive.
Screening O=C(NN1CCOCC1)c1cc(-c2ccc(Cl)c(Cl)c2)nc2ccccc12 returned dFosB activator -14, RAD54 branch inconclusive, Glyco luc inh 6, PvdQ acylase -17 and Rad54 DNA ctr 7%.
`CCN(CC)CCNC(=S)Nc1ccc2nc(N3CCN(CC)CC3)cc(C)c2c1` gave dFosB activator 18*, RAD54 branch 79*, Glyco luc inh -3, PvdQ acylase -17, F508del corr -2, RAD52 inh 93*, Rad54 DNA ctr -1% and RAD52 DNA ctr inactive.
CO[C@H]1CN(C)C(=O)c2ccc(NC(=O)c3ccc4c(c3)OCO4)cc2OC[C@@H](C)N(CCC(F)(F)F)C[C@@H]1C was read as RAD54 branch -1, F508del corr 2 and RAD52 inh -14.
Screening CCOC(=O)c1[nH]c2cc3c(cc2c1CCCN1C(=O)c2ccccc2C1=O)OCCO3 returned dFosB activator -6, RAD54 branch inconclusive, Glyco luc inh 0, PvdQ acylase -5 and Rad54 DNA ctr 5%.
Nc1nonc1-n1nnc(C(=O)N/N=C/c2ccc(OCc3ccc(F)cc3)cc2)c1COc1ccccc1 was read as dFosB activator inconclusive, RAD54 branch 8, Glyco luc inh -1, PvdQ acylase -24, F508del corr -2 and RAD52 inh -4.
For COc1cccc(-c2nc(NCCN3CCOCC3)c3ccccc3n2)c1O the results were dFosB activator 5, RAD54 branch 109*, Glyco luc inh 14, PvdQ acylase -15 and Rad54 DNA ctr -4%.
For Cc1ccc(-c2nc(NCCCN(C)C)c3ccccc3n2)cc1 the results were RAD54 branch 83*, Glyco luc inh inconclusive, F508del corr -1, RAD52 inh 84*, Rad54 DNA ctr -17% and RAD52 DNA ctr inactive.
Screening N[C@@H](CO)c1cn([C@@H](Cc2cc3ccccc3[nH]2)C(=O)N2CCNCC2)nn1 returned dFosB activator 15, RAD54 branch 34, Glyco luc inh 0, PvdQ acylase 0, F508del corr 2, RAD52 inh 93* and RAD52 DNA ctr inactive.
For Cc1[nH]ccc2cc3nc4ccccc4c3cc12 the results were RAD54 branch 83*, Glyco luc inh 14, F508del corr -1, RAD52 inh 101*, Rad54 DNA ctr inactive and RAD52 DNA ctr inconclusive.
Screening Cc1cccc(Cn2c(Sc3nc(C)cs3)nc3c2c(=O)[nH]c(=O)n3C)c1 returned dFosB activator 6, RAD54 branch inconclusive, Glyco luc inh 2, PvdQ acylase -15 and Rad54 DNA ctr 14%.
For CCCN1CCN(CCCNC(=S)Nc2ccc3nc(N4CCN(CC)CC4)cc(C)c3c2)CC1 the results were dFosB activator 8, RAD54 branch 110*, Glyco luc inh -2, PvdQ acylase -6, F508del corr 0, RAD52 inh 99*, Rad54 DNA ctr 2% and RAD52 DNA ctr inactive.
